This is one part of a sample in which hits are shown more often than they occur.
VACV E9 pol inh = inhibitors of vaccinia virus processive DNA synthesis (E9 polymerase) | in vitro processive DNA synthesis, absorbance read-out; hits give low values | AID 493162 | 46,000 tested, 0.94% active | normalized absorbance, % (no concentration beside the values); in the data active = normalized absorbance mostly below about 85%, no sharp cut-off; inactive = mostly above about 86%
Hits are given with their value; n = inactive.

SMILES	VACV E9 pol inh
O=c1cc(-c2ccccc2)[nH]c(=S)[nH]1	n
COc1ccc2c(c1)oc(=O)c1ccccc12	n
O=C1NC(=S)S/C1=C\C=C\c1ccccc1	86
CCSC1=C(C#N)C(c2ccccc2OC)C(C#N)C(=O)N1 (centres undefined)	n
O=C(NO)c1cc(-c2ccccc2)nn1-c1ccccc1	n
CN1CCN(c2ccc3nnc(CCC(=O)Nc4nccs4)n3n2)CC1	n
Cc1cc(C(=O)OCC(=O)N(c2ccccc2)c2ccccc2)c2ccccc2n1	n
COc1ccccc1NC(=O)Cn1cnc2c(cnn2C(C)(C)C)c1=O	n
N#Cc1ccccc1N=Cc1cccc(O)c1O	86
Cc1ccc2oc(-c3ccc(Cl)cc3)cc(=O)c2c1	n
CC(CC(=O)C1C(C)C=CCC1(C)C)Nc1ccccc1 (centres undefined)	n
c1ccc(-c2nc(NC3CCCCC3)s[n+]2-c2ccccc2)cc1	n
O=C1/C(=C/C2CCCO2)CC/C1=C\C1CCCO1 (centres undefined)	14.0
N#CC1=C(N=Cc2c(O)ccc3ccccc23)CCC1	n
CCC(=O)O[C@H]1[C@H](O[C@@H]2[C@@H](C)[C@H](O[C@H]3C[C@@](C)(OC)[C@@H](O)[C@H](C)O3)[C@@H](C)C(=O)O[C@H](CC)[C@@](C)(O)[C@H](O)[C@@H](C)C(=O)[C@H](C)C[C@@]2(C)O)O[C@H](C)C[C@@H]1N(C)C	n
CCSc1nnc(NC(=O)/C=C/c2ccccc2)s1	n
COc1ccc2[nH]c3c(N(C)C)ncnc3c2c1	64.0
Cc1ccc(C)c(CN(C2=NC3CS(=O)(=O)CC3S2)c2cccc(Cl)c2)c1 (centres undefined)	n
Cc1ccc2nc(NC(=O)c3ccccc3C(=O)O)sc2c1	n
CCCn1c(CCCNC(=O)c2ccc(OC)c(OC)c2)nc2ccccc21	n
COc1ccc(N=Cc2cn(-c3ccc(OC)cc3)cc2C=Nc2ccc(OC)cc2)cc1	n
O=C(Nc1ccc(Cl)cc1)C1=Cc2ccccc2OC1	64.6
CC(=O)N(CCC(c1ccccc1)c1ccco1)Cc1ccc(N(C)C)cc1 (centres undefined)	n
Nc1nccc(-c2ccco2)n1	n
COc1ccccc1C1CC(=O)CC(c2ccccc2OC)S1 (centres undefined)	n
SMILES	VACV E9 pol inh
COc1cccc2sc(NC(=O)c3ccccc3Cl)nc12	n
CCOC(=O)CCc1ccc(OCc2c(C)c(C)c(C)c(C)c2C)cc1	n
COc1ccc(SCC(=O)NCc2ccc3c(c2)OCO3)cc1	n
COc1ccc2c(c1)c(C#N)c1n2CCN=C1N(C)C	n
Cc1cccc(N(Cc2cc(=O)n3ccccc3n2)C2=NC3CS(=O)(=O)CC3S2)c1 (centres undefined)	n
O=C(Nc1ccccc1)OCc1cc(-c2ccccc2)c(C(F)(F)F)s1	n
CN(C)C(=O)CSc1nc(N)cc(=O)[nH]1	n
CCc1ccc(NS(=O)(=O)c2ccc3c(c2)CCCN3C(C)=O)cc1	n
CC1CCN(CCCNC(=O)c2cc3c(=O)n(C)c4ccccc4c3s2)CC1	58.7
O=C(Cn1nnc2ccccc21)Nc1ccc2ccccc2c1	n
CN(C)Cc1cc2ccccc2[nH]1	n
Cc1cccc(CCNC(=O)c2cc3c(=O)n(C)c4ccccc4c3s2)c1	n
Clc1ccc2oc(-c3cccnc3)nc2c1	n
Cc1ccc2c(Sc3ccc(Cl)cc3)c(C(=O)O)[nH]c2c1	56.7
COc1cc2cc(C)nc(C)c2cc1OC	68
COc1cccc(C=Nc2cccc(C(=O)O)c2C)c1O	n
CC(CN1CCNCC1)(NS(=O)(=O)c1ccccc1)c1ccccc1 (centres undefined)	n
Cc1ccc(C)c(CSC2=NCCN2C(=O)COc2ccccc2)c1	n
Cc1ccc2oc(=O)c3cnn(CC(=O)NCCN4CCN(Cc5ccccc5)CC4)c3c2c1	n
Cc1ccccc1C=Nc1ccccc1C#N	n
NNc1nc2cc3c(cc2s1)OCO3	50
O=C(N/C(=C/c1ccccc1)S(=O)(=O)c1ccccc1)c1ccccc1	n
CS(=O)(=O)N1CCN=C1SCc1cccc2ccccc12	50.6
COC(=O)c1ccc2nc(NC(=O)C(C)C)sc2c1	n
c1ccc(Nc2ncnc3nc[nH]c23)cc1	n
SMILES	VACV E9 pol inh
CCCN(CCC)S(=O)(=O)c1ccc(C(=O)NC(=S)Nc2ccc(F)cc2)cc1	n
COc1ccc(OC)c(NC(=O)C2C3CC/C=C\CC/C=C/CCC32)c1 (centres undefined)	n
CS(=O)(=O)N1CCC(C(=O)NC2CCCC2)CC1	n
Fc1ccc2nc(Nc3nc4ccc(F)cc4s3)sc2c1	n
CC1=C/C(=C/c2ccco2)C(=O)O1	n
COc1ccc(-c2n[nH]c(C(F)(F)F)c2-c2cc3ccccc3o2)c(O)c1	63.2
O=C(Nc1ccccc1C(=O)N1CCCCCC1)c1cccc(S(=O)(=O)N2CCCCCC2)c1	n
Cc1ccc(S(=O)(=O)N(CCc2ccccc2)CC(=O)Nc2ccc(C(C)C)cc2)cc1	n
COC(=O)C(N=Cc1ccccc1)c1ccccc1 (centres undefined)	n
COc1ccc2cc(CCNC(=O)COc3ccccc3)c(=O)[nH]c2c1	n
Cc1ccc(-n2c(NN)nc3sc4c(c3c2=O)CCCC4)cc1	n
COc1ccc(-c2cc(=Nc3ccc(C)cc3C)c3cc(O)ccc3o2)cc1	n
COc1ccc(C(=O)NCCC(C)C)cc1	n
CN1CCN(Cc2c3ccccc3cc3ccccc23)CC1	n
CN(C)CN1C(=O)c2ccccc2C1=O	n
COc1ccc(-c2nc3n(c2N)CCS3)cc1	n
CCCCN(Cc1ccco1)C(=O)c1cc2c(=O)oc3ccc(C)cc3c2s1	n
O=C(NCc1ccco1)c1ccccc1N(Cc1ccccc1)S(=O)(=O)c1ccccc1	n
NS(=O)(=O)c1ccc(Cl)cc1Sc1ccccc1C(=O)O	n
COc1ccc2oc(-c3ccccc3)cc(=O)c2c1	n
Cc1ccc(C(=O)c2ccccc2C(=O)OCC(=O)c2ccc(F)cc2)cc1	n
N=C1S/C(=C/c2ccco2)C(=O)N1c1nccs1	52.4
NNc1ccc(Br)cc1	54.0
C[n+]1cc2c3c(ccc2c2ccc4cc5c(cc4c21)OCO5)OCO3	n
Cc1ccc(-n2ncc3c(=O)[nH]c(SCC(=O)Nc4ccccc4C(F)(F)F)nc32)cc1	n
SMILES	VACV E9 pol inh
O=C1C(CN2CCCCC2)CCCC1CN1CCCCC1 (centres undefined)	n
OC(CN1CCOCC1)(c1ccccc1)c1ccccc1	n
Cc1cccc(N(C)C(=O)c2ccc3c(=O)n4c(nc3c2)CCCCC4)c1	n
COC(=O)c1ccc(NN)cc1	81.0
CCc1ccc(OCCCC(=O)Nc2ncn[nH]2)cc1	n
O=C(Cc1csc(Nc2ccc(Cl)cc2)n1)NCc1ccccc1	n
O=C(NCCCN1CCCCC1)c1cc(Sc2ccc(F)cc2)nc2ccccc12	n
Cc1csc(NC(=O)c2ccccc2C(=O)O)c1-c1nc2ccccc2s1	71.7
CN1CCN(c2ncnc3sc(-c4ccccc4)cc23)CC1	50.4
S=c1nc2[nH]c(=S)[nH]c(=S)c2c(-c2ccco2)[nH]1	60.2
CCN(CC)c1ncnc2c1[nH]c1ccc(C)cc12	n
Cc1cc(NC(=O)N2CCC(CN3CCC(C)CC3)CC2)ccc1Br	n
COc1ccc(OC)c(-c2n(C)c3ccccc3[n+]2C)c1	n
COc1ccc2[nH]c(O)c(N=O)c2c1	n
O=C(Nc1nc(=S)ss1)c1ccccc1Cl	68.8
COc1ccccc1C1CCN(C(=O)CSCc2cccc3ccccc23)CC1	n
Cc1ccccc1CNCCc1c[nH]c2ccccc12	n
CCSC1=NCCN1S(=O)(=O)c1ccccc1	n

Screening results (PubChem)
